PubChem BioAssay
Active and inactive are the calls of the source.

What was measured:
[1] = test system: Human papillomavirus type 1a protein E7 (residues 44-93); assay: HPV1a E7 fragment binders on microarrays, primary screen, biochemical, small-molecule microarray, residues 44-93, 635 nm fluorescence (AID 1108); settings: small-molecule microarray binding, fluorescence 635 nm; higher = more signal;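 note: E7 fragment applied at 1 µg/mL in TBST for 1 h at 4 C; score combines spot fluorescence with its signal to noise ratio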
[2] = modulators of HCV replicon luciferase signal, primary screen, HCV replication inhibitor project, Huh7 cells, luciferase reporter (AID 1109); settings: 48 h, higher = more signal;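 note: huh7 hepatoma cells harbouring a luciferase neomycin HCV replicon reporter; luciferase luminescence as measure of HCV replicon replication; test concentration not given here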
[3] = target: Left-right determination factor 2 (Homo sapiens) (UniProt O00292); assay: LEFTY2 binders on small-molecule microarrays, primary screen, biochemical, small-molecule microarray, 635 nm fluorescence scan (AID 1110); settings: LEFTY2 binding, higher = more signal
[4] = target: Calmodulin-1 (Homo sapiens) (UniProt P0DP23); assay: CALM1 binders on microarrays, EGTA buffer, profiling panel, biochemical, small-molecule microarray, Cy5-labelled CALM1 (AID 1111); settings: Cy5-CALM1 binding fluorescence, higher = more signal;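 note: labelled calmodulin applied in Tris saline Tween buffer holding calcium plus EGTA and DTT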
[5] = target: Calmodulin-1 (Homo sapiens) (UniProt P0DP23); assay: calcium-bound CALM1 binders on microarrays, profiling panel, artefact control for SMM control-protein annotation, biochemical, small-molecule microarray, Cy5-labelled CALM1, plus calcium (AID 1112); settings: Cy5-CALM1 binding fluorescence, higher = more signal;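 note: score merges spot fluorescence with signal to noise from triplicate slides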
[6] = small-molecule microarray binders of probe aWnt5a, primary screen, biochemical, biotinylated probe, 635/667 nm fluorescence (AID 1113); settings: higher = more signal;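 note: score merges 667 nm fluorescence intensity with signal-to-noise per printed feature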
[7] = small-molecule microarray binders of probe aShh, primary screen, biochemical, biotinylated probe, 635/667 nm fluorescence (AID 1114); settings: higher = more signal;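 note: probe is biotin-labelled aShh protein from a stem cell growth factor screen; measures binding of labelled protein to compounds printed on the slide; score merges feature fluorescence at 667 nm with signal-to-noise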
[8] = small-molecule microarray binders of probe aNog, primary screen, biochemical, biotinylated probe, 635/667 nm fluorescence (AID 1115); settings: higher = more signal;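 note: probe is biotinylated aNog protein used at 0.15 µg/mL for 1 h at 4 C; z-score combines 667 nm fluorescence of each spot with its signal to noise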
[9] = target: Torsin-1A-interacting protein 1 (Homo sapiens) (UniProt Q5JTV8); assay: LAP1 binders from COS7 cell lysate, primary screen, small-molecule microarray, 635/667 nm fluorescence (AID 1116); settings: COS7-hLAP1 lysate binding, 635 nm fluorescence, higher = more signal
[10] = target: Alpha-bungarotoxin (Bungarus multicinctus) (UniProt P60615); assay: alpha-bungarotoxin binders on microarray, profiling panel, artefact control for SMM control protein annotation, biochemical, small-molecule microarray, Alexa647 label, 635/667 nm fluorescence (AID 1117); settings: alpha-BTX-A647 binding fluorescence, higher = more signal
[11] = target: Albumin (Bos taurus) (UniProt P02769); assay: bovine serum albumin binders on microarray, profiling panel, artefact control for SMM control protein annotation, biochemical, small-molecule microarray, Alexa647 label, 635/667 nm fluorescence (AID 1118); settings: BSA-A647 binding, fluorescence 635 nm, higher = more signal;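 note: score merges 667 nm emission intensity and signal-to-noise per printed compound spot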
[12] = small-molecule microarray binders of probe aXIP, primary screen, biochemical, NeuroSMM set, 635/667 nm fluorescence (AID 1119); settings: higher = more signal, called active from +8 up or from −8 down;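 note: probe is the protein aXip251-270 applied at 1 µg/mL to compound-printed slides; binding of probe to printed compounds measured as 667 nm fluorescence plus signal to noise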
[13] = small-molecule binders of probe aNOTCH3, primary screen, biochemical, small-molecule microarray, 635/667 nm fluorescence (AID 1120); settings: higher = more signal;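 note: probe is a biotin-tagged antibody raised against NOTCH3 rather than NOTCH3 protein; score merges spot fluorescence near 667 nm with spot signal to noise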
[14] = small-molecule binders of probe aNOTCH2, primary screen, biochemical, small-molecule microarray, 635/667 nm fluorescence (AID 1121); settings: higher = more signal;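 note: score merges feature fluorescence read at 667 nm with its signal to noise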
[15] = target: Carbonic anhydrase 2 (Homo sapiens) (UniProt P00918); assay: CAII small-molecule binders, profiling panel, biochemical, small-molecule microarray, Alexa647-labelled CAII (AID 1122); settings: CAII-A647 binding fluorescence, higher = more signal
[16] = COS7 lysate on small-molecule microarray, probe aHis, 635 nm (AID 1123); settings: COS7 cell lysate, fluorescence, higher = more signal;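 note: z-score combines 667nm fluorescence intensity with signal-to-noise per printed compound spot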
[17] = compound binding in COS7 lysate, probe aLAP1, primary screen, cell lysate, small-molecule microarray (AID 1124); settings: probe aLAP1, fluorescence, higher = more signal;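 note: lysate comes from COS7 cells expressing LAP1 and is applied at 0.3 µg/mL; score merges spot fluorescence near 667 nm with signal-to-noise over triplicate slides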
[18] = test system: Sam68 (KHDRBS1); assay: Sam68 small-molecule binders, primary screen, biochemical, small-molecule microarray, 635 nm fluorescence (AID 1125); settings: small-molecule microarray binding, higher = more signal;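 note: score merges 667 nm channel intensity with signal to noise over triplicate slides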
[19] = test system: Chordin-like protein 2 (CHRDL2); assay: CHRDL2 small-molecule binders, primary screen, biochemical, small-molecule microarray, 635 nm fluorescence (AID 1126); settings: small-molecule microarray binding, fluorescence 635 nm; higher = more signal;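 note: printed compound slides probed with Chrdl2 protein at 4 µg/mL for 1 h at 4 C; score merges 667 nm emission intensity with signal to noise over three replicate slides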
[20] = target: Concanavalin-A (Canavalia ensiformis) (UniProt P02866); assay: ConA small-molecule binders, primary screen, artefact control for SMM control protein annotation, biochemical, small-molecule microarray, Alexa647 label, 635 nm (AID 1127); settings: ConA-A647 binding fluorescence, higher = more signal;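 note: z combines 667 nm emission intensity with signal-to-noise across three replicate slides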
Sequence of Concanavalin-A (Canavalia ensiformis) (P02866 whole entry, looked up): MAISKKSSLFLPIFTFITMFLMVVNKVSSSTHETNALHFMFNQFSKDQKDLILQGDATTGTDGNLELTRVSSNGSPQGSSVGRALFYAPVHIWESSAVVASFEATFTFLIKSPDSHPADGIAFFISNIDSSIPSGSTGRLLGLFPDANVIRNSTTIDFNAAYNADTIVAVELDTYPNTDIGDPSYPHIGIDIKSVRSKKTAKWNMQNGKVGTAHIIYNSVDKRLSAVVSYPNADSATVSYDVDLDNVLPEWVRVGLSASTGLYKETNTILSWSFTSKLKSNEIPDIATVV

Sequence of Left-right determination factor 2 (Homo sapiens) (O00292 whole entry, looked up): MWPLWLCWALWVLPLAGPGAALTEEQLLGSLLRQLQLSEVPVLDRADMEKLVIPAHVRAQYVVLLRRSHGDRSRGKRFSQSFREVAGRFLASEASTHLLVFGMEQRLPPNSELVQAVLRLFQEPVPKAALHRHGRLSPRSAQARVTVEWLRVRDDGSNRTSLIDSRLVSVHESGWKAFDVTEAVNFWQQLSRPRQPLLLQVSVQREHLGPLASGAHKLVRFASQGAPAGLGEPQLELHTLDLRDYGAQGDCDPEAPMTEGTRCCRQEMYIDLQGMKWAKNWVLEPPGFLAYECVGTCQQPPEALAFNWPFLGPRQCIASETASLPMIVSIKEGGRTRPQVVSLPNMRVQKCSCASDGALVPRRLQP
Sequence of Albumin (Bos taurus) (P02769 whole entry, looked up): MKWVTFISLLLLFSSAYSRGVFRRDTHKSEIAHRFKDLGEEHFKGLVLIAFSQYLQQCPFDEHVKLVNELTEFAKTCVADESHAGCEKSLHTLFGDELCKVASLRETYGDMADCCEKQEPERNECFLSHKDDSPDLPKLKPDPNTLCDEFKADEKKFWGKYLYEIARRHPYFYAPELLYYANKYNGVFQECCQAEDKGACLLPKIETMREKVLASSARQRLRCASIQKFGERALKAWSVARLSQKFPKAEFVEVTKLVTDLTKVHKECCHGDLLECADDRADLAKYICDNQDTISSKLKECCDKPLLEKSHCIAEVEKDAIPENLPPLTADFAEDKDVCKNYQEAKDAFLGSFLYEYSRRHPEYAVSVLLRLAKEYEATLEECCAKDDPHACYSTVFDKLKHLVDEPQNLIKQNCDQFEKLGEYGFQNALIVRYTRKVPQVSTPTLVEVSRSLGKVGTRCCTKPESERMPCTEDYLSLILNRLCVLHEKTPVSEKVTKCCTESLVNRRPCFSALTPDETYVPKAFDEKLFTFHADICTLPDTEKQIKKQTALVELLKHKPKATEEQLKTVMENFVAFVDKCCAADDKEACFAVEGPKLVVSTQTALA
Sequence of Torsin-1A-interacting protein 1 (Homo sapiens) (Q5JTV8 whole entry, looked up): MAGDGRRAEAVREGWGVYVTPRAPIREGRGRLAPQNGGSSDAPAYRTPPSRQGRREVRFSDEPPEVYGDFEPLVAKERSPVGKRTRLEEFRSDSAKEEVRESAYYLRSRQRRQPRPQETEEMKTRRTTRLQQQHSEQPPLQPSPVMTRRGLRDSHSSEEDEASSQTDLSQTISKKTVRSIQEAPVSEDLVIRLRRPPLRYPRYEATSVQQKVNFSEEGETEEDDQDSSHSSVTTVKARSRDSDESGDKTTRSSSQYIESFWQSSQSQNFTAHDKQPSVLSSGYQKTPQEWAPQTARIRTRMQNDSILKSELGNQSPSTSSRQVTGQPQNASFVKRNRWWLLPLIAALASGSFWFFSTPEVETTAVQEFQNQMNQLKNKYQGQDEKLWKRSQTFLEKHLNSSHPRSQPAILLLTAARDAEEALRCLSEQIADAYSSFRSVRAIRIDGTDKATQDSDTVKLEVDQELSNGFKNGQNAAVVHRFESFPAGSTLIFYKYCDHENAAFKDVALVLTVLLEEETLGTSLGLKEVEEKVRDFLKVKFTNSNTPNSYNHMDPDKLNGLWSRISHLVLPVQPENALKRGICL
Sequence of Alpha-bungarotoxin (Bungarus multicinctus) (P60615 whole entry, looked up): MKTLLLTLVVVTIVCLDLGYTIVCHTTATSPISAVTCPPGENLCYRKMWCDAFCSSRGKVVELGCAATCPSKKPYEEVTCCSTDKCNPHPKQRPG

| SMILES | composite z-score [1] | z-score [2] | composite z-score [3] | composite z-score [4] | composite z-score [5] | composite z-score [6] | composite z-score [7] | composite z-score [8] | composite z-score [9] | composite z-score [10] | composite z-score [11] | composite Z-score [12] | composite z-score [13] | composite z-score [14] | composite z-score [15] | composite z-score [16] | composite z-score [17] | composite z-score [18] | composite z-score [19] | composite z-score [20] |
| --- | --- | --- | --- | --- | --- | --- | --- | --- | --- | --- | --- | --- | --- | --- | --- | --- | --- | --- | --- | --- |
| [N-]=[N+]=Nc1ccccc1[C@@H]1OC(c2ccc(OCCCO)cc2)=N[C@]1(CCS(=O)(=O)c1ccccc1)C(=O)NCC(O)CO (stereo not given in full) | 0.535 | -0.485 | -0.741 | 0.867 | -0.271 | -0.0977 | -0.0011 | 0.437 | 2.18 | 0.534 | 0.91 | 0.339 (inactive) | -0.023 | 0.014 | 0.564 | 2.5 | 0.649 | 0.885 | -0.165 | 0.998 |
| [N-]=[N+]=Nc1ccccc1[C@H]1OC(c2ccc(OCCCO)cc2)=N[C@@]1(Cc1ccccc1)C(=O)NCC(O)CO (stereo not given in full) | 1.38 | -1.29 | -1.04 | 1.04 | 1 | 0.119 | 0.257 | 0.0005 | 1.5 | 1.57 | 0.793 | 0.0774 (inactive) | 0.0372 | -0.174 | 0.444 | 3.2 | -0.142 | 0.495 | -0.832 | 0.962 |
| COC(=O)C1=CC(CCCO)=CC(c2cccs2)N(Cc2cc3c(cc2Br)OCO3)C=C1C(=O)OC (stereo not given) | 0.931 | -1.64 | 0.578 | 1.69 | 0.458 | 0.0618 | 0.246 | -0.0381 | 0.834 | 2.49 | 0.739 | 1.26 (inactive) | 0.062 | -0.0645 | 0.769 | 2.43 | 0.0385 | 1.3 | 0.249 | 1.21 |
| COc1ccc(C(=O)Nc2ccc(CN3C(=O)[C@@]4(O[C@@H](CCn5cc(CCO)nn5)[C@H]([Si](C)(C)c5ccc(OC)cc5)[C@H]4C)c4ccccc43)cc2)cc1 | 1.33 | -5.11 | 0.904 | -0.0429 | -0.668 | 0.0433 | -0.0146 | 0.0117 | 1.09 | 0.829 | 0.264 | 0.32 (inactive) | 0.0276 | -0.0895 | 0.348 | 0.822 | 0.116 | 1.32 | 0.919 | 1.09 |
| COc1cc(C(O)C2C=CC3C(=O)N(c4ccccc4)C(=O)C3N2Nc2ccccc2)cc(OC)c1OC (stereo not given) | 1.46 | -0.63 | -0.0844 | 1.84 | 0.613 | 0.0472 | 0.551 | 1.66 | 1.6 | 1.9 | 0.993 | 0.328 (inactive) | 0.416 | -0.0742 | 0.573 | 2.89 | 0.496 | 1.31 | -0.872 | 1.15 |
| CC[C@@H]1C=C(C(=O)O)[C@H](c2ccc(OC)cc2)N1S(=O)(=O)c1ccc(C)cc1 | -0.875 | -0.619 | -0.495 | 0.15 | 0.0583 | -0.154 | -0.221 | -0.209 | 0.076 | 0.0708 | 0.493 | 0.112 (inactive) | -0.061 | -0.173 | 0.852 | 2.55 | -0.388 | -0.815 | -0.377 | -0.0828 |
| C=C(CCCC)/C(=C/C[C@@H](OC(C)=O)c1ccc(CO)o1)c1cnc2ccccc2c1 | 1.42 | -0.756 | 0.735 | 0.626 | -0.764 | -0.0704 | 0.147 | -0.0719 | 1.69 | 1.15 | 0.333 | -0.117 (inactive) | 0.185 | -0.0684 | 0.476 | 1.45 | 1.17 | 1.3 | 1.03 | 0.875 |
| C=C(COC)C(=O)CC[C@H](OC(=O)c1cccnc1)c1ccc(OCCO)cc1 | 1.27 | -0.345 | 0.65 | -0.395 | -1.33 | -0.176 | -0.379 | -0.0762 | 2.53 | 0.994 | -0.286 | 0.509 (inactive) | 0.201 | -0.128 | 0.665 | 0.709 | 1.53 | 1.14 | 0.563 | 0.293 |
| N#Cc1ccc(C(O)C2C=CC3C(=O)NC(=O)C3N2Nc2ccc(Cl)cc2Cl)cc1 (stereo not given) | 0.544 | -0.436 | -0.535 | 1.69 | 0.635 | 0.0438 | 0.296 | 0.732 | 2.08 | 0.531 | 0.956 | 0.868 (inactive) | 0.112 | 0.132 | 0.651 | 2.94 | 1.48 | -0.0258 | -0.581 | 0.489 |
| CC(C)C(O)C1C=CC2C(=O)NC(=O)C2N1Nc1ccccn1 (stereo not given) | 0.927 | -0.43 | 0.108 | 0.0802 | -0.187 | 0.009 | -0.0793 | 0.116 | 0.325 | 0.631 | 0.701 | 0.316 (inactive) | -0.0044 | -0.0464 | 0.722 | 1.59 | 0.331 | 0.472 | -0.369 | 0.561 |
| CCCc1cc2c(n1CCc1ccc(Cl)cc1)C(C)C1CN(C(=O)c3ccccc3)C(C)(C(=O)OC)C21 (stereo not given) | 0.274 | -2.1 | -0.338 | 2.48 | 1.28 | 0.16 | 0.241 | 1.24 | 1.53 | 2.19 | 1.03 | 0.313 (inactive) | 0.201 | 0.203 | 0.862 | 2.94 | 1.07 | 1.03 | -1.75 | 1.16 |
